Among the targets are LANCL2; LARP1B; LAMC1; LASS1; LCN1; LASP1; LCE2C; LIN54; LINGO4; LIN7C; LIPA; LIMK2.
Holding throughout (experiment): pooled miR-30 sensor sort-seq; sequence = guide strand
Conditions in all cases: shRNA

For 84 sequences, sensor-assay potency score (higher = more potent) results are on record in the OligoGym collection.
Note: reference of the scale not given here.

As for TTTTGTGACACATTCCTGGGAC, the sensor-assay potency score (higher = more potent) with LANCL2 is 0.967. For TAGGATCTTGTAACCTAGGTGT, the sensor-assay potency score (higher = more potent) in the test with LARP1B came to 0.016. On the same count and under the same terms, as for TTTATTGAAGTGATCTCTGAGG, the figure is -0.332. Regarding TTAACATATAGTAAATTCCAGC, the sensor-assay potency score (higher = more potent) with LANCL2 was -0.758. With TAGGACTTGAGAACTTTGGGAT, in the test with LAMC1, the sensor-assay potency score (higher = more potent) is 0.474. Still for that read-out and setting: in the case of TTGACTTCAAGTTCCTTCCCTC it was 0.467. In the test with LANCL2, TAATAGCTGACTCACACACGGT showed a sensor-assay potency score (higher = more potent) of -0.857. The sequence TAGGCACTGTAGCTCCAGCTGC showed a sensor-assay potency score (higher = more potent) with LASS1 of -1.01.

Consider ATGCTCTCCGTGCTGAGTCCGC, for which the sensor-assay potency score (higher = more potent) with LCN1 is -1.5.

Regarding TCGTAGAAGACAGATGGTGGGT, the sensor-assay potency score (higher = more potent) with LASS1 is -0.363. On the same count and under the same terms, as for AAACTTCCAAGCGCTCTCGGGC, the figure is -0.904. On to TTGTAGCGCACCTGACTCTGGA, for which, in the test with LASP1, the sensor-assay potency score (higher = more potent) was -0.666. Turning to TACACGATCTTGCCGCACCGGG, the sensor-assay potency score (higher = more potent) with LASP1 is -1.34. Same read-out and setting: as for TACGCTGAAACCTTTGCCCTTG, the figure is 0.0341. Regarding TCACTCTCACAGCAGTCGGGGC, in the test with LCE2C, the sensor-assay potency score (higher = more potent) is -1.13. With TAGAGGCGGAACCAGAACCAGC, the sensor-assay potency score (higher = more potent) with LASS1 is -1.74. In the test with LASP1, TTATATTACTGATCTGGTCCTG had a sensor-assay potency score (higher = more potent) of 0.57.

Turning to TTTTATATTACTGATCTGGTCC, in the test with LASP1, the sensor-assay potency score (higher = more potent) was -0.194. ACACTTGGGAGGACACTTGGGA returned a sensor-assay potency score (higher = more potent) with LCE2C of 0.0104. ATCCTGAATCTCCTCGTCTGAG came in with a sensor-assay potency score (higher = more potent) with LCN1 of -1.24. The same measure, in the same setting: as for TCTCCGTGCTGAGTCCGCGGGC, the figure is -0.925. Turning to TTCACTCTCACAGCAGTCGGGG, the sensor-assay potency score (higher = more potent) with LCE2C was -0.831. The sequence ATGTTCAGTGTCATCTTGCAGG yielded a sensor-assay potency score (higher = more potent) in the test with LASP1 of -1.2. AGACTGCAGGGAAACATGGAGC gave a sensor-assay potency score (higher = more potent) in the test with LCE2C of -2.06.

Sequence TTCAGTGTCATCTTGCAGGTCT displayed a sensor-assay potency score (higher = more potent) with LASP1 of 0.744.

Sequence TGGTGGCTCAGGGAGCAGCCAC registered a sensor-assay potency score (higher = more potent) with LCE2C of -2.45. In the test with LASP1, TTCATGTTCAGTGTCATCTTGC registered a sensor-assay potency score (higher = more potent) of 0.197.

On to TAGTCGGTGCCAAACAGCAGGT, for which the sensor-assay potency score (higher = more potent) with LASS1 was -1.18. On the same count and under the same terms, in the case of TAGAAGAGAAACTTCCAAGCGC it was 0.296. In the case of TATATTACTGATCTGGTCCTGG, the sensor-assay potency score (higher = more potent) with LASP1 stood at 0.21. In turn, TATAGCGTAGCGTAGATGGAGT registered a sensor-assay potency score (higher = more potent) with LASS1 of -0.396. In the test with LARP1B, TTTCTTGACTCTCTGATCTTAC showed a sensor-assay potency score (higher = more potent) of -0.67. CACAGCAAGAAGAGACTGCAGG registered a sensor-assay potency score (higher = more potent) with LCE2C of -2.53.

TGTCCATGTATAGCGTAGCGTA registered a sensor-assay potency score (higher = more potent) in the test with LASS1 of -1.61. Consider AGCAAGAAGAGACTGCAGGGAA, for which the sensor-assay potency score (higher = more potent) with LCE2C is -0.624. Take TTCTACTTCTGTGCTATCCTTC: the sensor-assay potency score (higher = more potent) with LARP1B is 0.509. In the test with LASS1, TAGCGTAGCGTAGATGGAGTGG returned a sensor-assay potency score (higher = more potent) of -0.207. Turning to TTGCAGTAGGGCTTCTTCTCGT, the sensor-assay potency score (higher = more potent) with LASP1 is -0.401.

TATTTTATATTACTGATCTGGT showed a sensor-assay potency score (higher = more potent) in the test with LASP1 of -0.425. As for TTTATGCCAGAACTTATCCAGA, in the test with LASP1, the sensor-assay potency score (higher = more potent) was -1.03.

For the sequence TTGAAGTAAATGTTGAGCTTGG, the sensor-assay potency score (higher = more potent) in the test with LASS1 was 0.853. Same read-out and setting: as for TGGAGCAGCATGACCACCGAGT, the figure is -1.27.

In the test with LCN1, TTCCAGGGTCGTGAGGGTCATG gave a sensor-assay potency score (higher = more potent) of -1.33.

On to CTGCAGGGAAACATGGAGCTGG, for which the sensor-assay potency score (higher = more potent) with LCE2C was -1.34. Regarding TTGAAGAAGAAGTAGAAGGGGA, in the test with LASS1, the sensor-assay potency score (higher = more potent) amounted to 0.612.

In the case of TTGTTCTTGGGGTCTCTGCCCA, the sensor-assay potency score (higher = more potent) in the test with LCN1 was -0.515.

In the test with LCE2C, TCAGGGAGCAGCCACCAGCCCC returned a sensor-assay potency score (higher = more potent) of -1.78. In the test with LIN54, TAAACATACTAGATTGAGGTGC showed a sensor-assay potency score (higher = more potent) of -0.0512. In the test with LINGO4, TGTGATGTTTGACCCGACCTTT displayed a sensor-assay potency score (higher = more potent) of -0.94. In turn, TCTAGGACCCTTACTCTCCCAG registered a sensor-assay potency score (higher = more potent) with LINGO4 of -0.898. Consider TTTTCTTACAATCATTGGCATT, for which the sensor-assay potency score (higher = more potent) with LIN7C was -1.46. For TAGCTCCTGGAGCCGCACCAGG, in the test with LINGO4, the sensor-assay potency score (higher = more potent) was -1.44. On to TTGCTCTACAAATATCTCTCTC, for which the sensor-assay potency score (higher = more potent) in the test with LIN7C was -0.491. Still for that read-out and setting: in the case of TCTACAAATATCTCTCTCCAGC it was -1.02.

TAGCTGAGGTCCAATTCCTGGA: the sensor-assay potency score (higher = more potent) with LINGO4 is -0.789.

Consider TACAATTTCAAACACAGTGATT, for which the sensor-assay potency score (higher = more potent) in the test with LIN54 is -0.963.

Turning to TTTGACCCGACCTTTGCCCTTG, the sensor-assay potency score (higher = more potent) with LINGO4 was -0.241.

In the case of TTTGTCTCCAAATAAGTCCTTA, the sensor-assay potency score (higher = more potent) with LIPA was -0.0541. Still for that read-out and setting: in the case of TTAACAAGCATTGTACTGTTAG it was -0.745. The sequence TTATGTAACATTCTGTCTGCAG showed a sensor-assay potency score (higher = more potent) in the test with LIN54 of 0.565. In the test with LIN7C, TCTATCAGCAATTCCACCTGGA had a sensor-assay potency score (higher = more potent) of 1.09. TACTTGATGGTGACCTTCCCTT: in the test with LIMK2, the sensor-assay potency score (higher = more potent) was -0.173.

In the test with LIN54, TAGTCTTTTAAAATCATTGAAT gave a sensor-assay potency score (higher = more potent) of -0.779. With TAGCGTTCGCTCTCACTTCAGG, the sensor-assay potency score (higher = more potent) with LIN7C is -0.712. As to TTGTCTGTCCTGTAACTGCTTT, the sensor-assay potency score (higher = more potent) in the test with LIN54 was -0.449. Still for that read-out and setting: in the case of TTAGTAAGTACTACACAGGAAG it was -0.992; in that of TTTTAAGACATCCTGATCGTTT, -0.141. Consider TTCACTTTGAAGGACTCTTTGC, for which, in the test with LIN7C, the sensor-assay potency score (higher = more potent) was -0.329. Take TTCCACCTGGATGACTTCCAGC: the sensor-assay potency score (higher = more potent) with LINGO4 is -1.16. As to TTTTGGTAGCTCAACAACTCGA, the sensor-assay potency score (higher = more potent) with LIN7C was -0.544. Regarding TCGAGTAACAGATTCCTCCTGG, the sensor-assay potency score (higher = more potent) with LIMK2 amounted to 1.05. Consider TTTCTTTAAAAGATAGTCCTTT, for which the sensor-assay potency score (higher = more potent) in the test with LIN54 came out at 0.288. ATCTAGGAAGAGAACAATCTGG yielded a sensor-assay potency score (higher = more potent) in the test with LINGO4 of -0.599. Consider TTGCCAGACAGCCTCAAGGTGA, for which the sensor-assay potency score (higher = more potent) in the test with LINGO4 is -1.39. TTTCTTCTAAGACTTTGGGTGT showed a sensor-assay potency score (higher = more potent) with LIN7C of -0.276. On the same count and under the same terms, as for TAATATTGAATCCAAGGCCCTC, the figure is -0.834. In the case of TTCACTTGCACAGTGGTGGCGT, the sensor-assay potency score (higher = more potent) with LIMK2 worked out at 0.835. In the test with LIN7C, TAACCTTTCCTTGTGCGGCTTT displayed a sensor-assay potency score (higher = more potent) of 0.0216. TTATCTGCCACATCCAGGAGGT yielded a sensor-assay potency score (higher = more potent) with LINGO4 of -0.12. Sequence TTGTCCAACTTGATGAGGCAGT came in with a sensor-assay potency score (higher = more potent) in the test with LIMK2 of -0.14. In turn, TGAGGTGGTACAGTGCTTGGAA yielded a sensor-assay potency score (higher = more potent) with LINGO4 of 0.431. Regarding TACAACTATAGAGTCCTTGTAG, the sensor-assay potency score (higher = more potent) with LIN54 turned out to be 0.323.

In the test with LIMK2, TTCTGAGATCTCCTCTTCCTGG gave a sensor-assay potency score (higher = more potent) of -0.852. TTGAGAGCTGGTTGTAGCTGAG registered a sensor-assay potency score (higher = more potent) with LINGO4 of -0.0336.
